Source: PubChem BioAssay AID2108 (National Center for Advancing Translational Sciences (NCATS), 2009)
Records with an inconclusive call do not appear. Active and inactive are the calls of the source. Calls follow the shape of the dose curve; as a rule, active = well fitted curve in the direction sought with a large enough effect; inconclusive = small, poorly fitted or top-dose-only effect, or effect the other way, or another doubt; inactive = no such curve, though single readings can be large or run the other way.

The compounds below were run against Alpha-galactosidase A (Homo sapiens) (UniProt P06280) (assay: Confirmation of Inhibitors of Human alpha-Galactosidase Using Spleen Homogenate). Conditions: alpha-galactosidase enzyme activity; series mostly up to 56.2 µM; activity change: at the top concentration.
Chain of Alpha-galactosidase A (Homo sapiens) (P06280 32-429 limits assumed): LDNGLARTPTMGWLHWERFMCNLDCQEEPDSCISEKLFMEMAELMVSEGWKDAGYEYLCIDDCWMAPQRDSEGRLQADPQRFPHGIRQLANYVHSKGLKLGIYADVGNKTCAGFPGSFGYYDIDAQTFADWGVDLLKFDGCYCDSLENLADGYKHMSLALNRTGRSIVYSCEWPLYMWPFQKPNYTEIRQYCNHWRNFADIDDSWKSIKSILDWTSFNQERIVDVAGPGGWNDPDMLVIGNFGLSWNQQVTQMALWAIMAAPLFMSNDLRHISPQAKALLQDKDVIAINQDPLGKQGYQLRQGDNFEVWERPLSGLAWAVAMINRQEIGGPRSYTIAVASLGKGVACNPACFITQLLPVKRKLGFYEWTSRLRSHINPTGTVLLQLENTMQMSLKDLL
Outline: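 Human spleen homogenate (1 ug) with 1 mM 4-methylumbelliferyl-alpha-D-galactopyranoside in citrate-phosphate pH 5.0, 0.01% Tween-20, 37C 40 min; compounds 0.5 nM–58 uM final. Stopped at pH 10, fluorescence Ex 365/Em 440; AC50 from Hill fits.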
Also: 0% is about no effect.

Activity change, inactive:
O=C(c1cccc2ccccc12)N1CCN(S(=O)(=O)c2ccccc2)CC1 -3.25%
COc1cccc2ccc(/C=C/c3ccc4c(c3)OCO4)nc12 6.44%
CCN(CC)c1ccc(/C=N/NC(=O)C(O)c2ccccc2)cc1 (stereo unspecified) -3.15% [at 23.6 µM]
O=C(c1cc2c(ccc3ccccc32)oc1=O)N1CCN(CCO)CC1 14.3% [at 23.6 µM]
COc1cc(CN2CCC(CO)(Cc3cccc(C(F)(F)F)c3)CC2)ccc1F -4.41%
Cc1cccc(NC(=O)c2nc[nH]c2C(=O)N[C@@H](CCCCNC(=O)OC(C)(C)C)C(=O)OC(C)(C)C)c1 -3.5%
NN=C1c2cc(S(=O)(=O)NCCO)ccc2-c2ccc(S(=O)(=O)NCCO)cc21 4.61%
CCOC(=O)C(CC)(CCC(=O)O)c1csc(Nc2ccc(C)cc2)n1 (stereo unspecified) 9.44% [at 23.6 µM]
Cc1[nH]nc2c1C(c1ccc(OC(=O)c3ccco3)cc1)C(C#N)=C(N)O2 (stereo unspecified) -1.13%
CCOC(=O)CCc1cccc2c1CCC2=O 10.5% [at 23.6 µM]
COc1ccc(S(=O)(=O)N2CCOCC2)cc1 0.0857%
COc1ccc(S(=O)(=O)N2CCN(C(=O)COc3ccc4c(C)cc(=O)oc4c3)CC2)cc1 9.75%
Cc1cccc2cc3c(NC(=O)c4ccccn4)nn(C)c3nc12 4.42% [at 23.6 µM]
Cc1ccc(CCNC(=O)CNC(=S)N(Cc2ccccc2)Cc2cccnc2)cc1 4.95%
COc1cc(-c2cc(N3C(=O)Nc4ccccc4N3O)n[nH]2)cc(OC)c1OC 6.53% [at 23.6 µM]
CNc1ncnc2c1ncn2[C@H]1C[C@H](OP(=O)(O)O)[C@@H](COP(=O)(O)O)O1 -2.16% [at 287 µM]
COC(=O)c1cc(OC)c(OC)cc1NC(=O)CCCCCN1C(=O)CCC1=O 10.8% [at 23.6 µM]
O=C(Cn1c(=O)[nH]n(-c2ccccc2)c1=O)N1CCCc2ccccc21 5.01% [at 23.6 µM]
CC1CC(C)CN(CC(=O)N2c3ccccc3CCc3ccccc32)C1 (stereo unspecified) -3.83%
OCC1NCC(O)C(O)C1O (stereo unspecified) -3.01%
Cn1c(-c2ccco2)nc2cc3ccccc3cc21 14.9% [at 23.6 µM]
Cc1ccccc1Nc1c(-c2cccs2)nc2cccc(C)n12 -6.82%
C=CCSc1nc(-c2ccc3c(c2)OCO3)cc(C(F)(F)F)c1C#N 69.7%
Cc1nc(SCC(=O)N2CCN(c3ccccc3)CC2)c2oc3ccccc3c2n1 11.7%
COCCSc1nc(N)c2c3c(sc2n1)CN(C)CC3 3.09%
CC1CCc2c(nc3ncnn3c2N2CCN(c3ccccc3F)CC2)C1 (stereo unspecified) 1.27% [at 23.6 µM]
Cc1[nH]n(C(N)=S)c(=O)c1N=Nc1ccc2ccccc2c1 3.36%
Cc1ccc(N/N=C2\CCS(=O)(=O)c3sccc32)cc1 1.34%
O=C1c2cc(S(=O)(=O)N3CCOCC3)ccc2-c2ccc(S(=O)(=O)N3CCOCC3)cc21 11.1%
C=CCCCCCCCCCCCc1ccco1 -17.2% [at 287 µM]
COC(=O)c1cccc(S(=O)(=O)N2CCOCC2)c1 10.6%
COc1ccccc1NCC(=O)c1ccc(C)c(C)c1 -6.57%
O=C1c2cc(O)c(O)cc2S(=O)(=O)C1c1ccccc1 (stereo unspecified) 0.148%
COCCn1c(=NC(=O)c2ccc3c(c2)OCO3)c(C#N)cc2c(=O)n3cccc(C)c3nc21 2.06% [at 23.6 µM]
O=S(=O)(c1ccc2c(c1)C(=NNc1ccccc1)c1cc(S(=O)(=O)N3CCOCC3)ccc1-2)N1CCOCC1 13.8%
S=C(NCCc1ccccc1)N1CCn2cccc2C1c1ccncc1 (stereo unspecified) 0.147%
